Results filed as inconclusive are left out. A call without a number means that no potency is given here. Active and inactive are the calls of the source. Calls come from the whole dose curve; as a rule, active = well fitted cell-killing curve with a large enough effect in the repeat runs (not every such curve was filed as active); inconclusive = weak or mixed curves, or effect the other way; inactive = no such curve, though single readings can be large or run the other way.
assay: qHTS assay to identify small molecule antagonists of the farnesoid-X-receptor (FXR) signaling pathway - cell viability counter screen (AID 743221); settings: FXR-bla HEK293T viability, CellTiter-Glo luminescence, 16 h; series mostly up to 62.6 µM; note: nearly all actives have a fitted effect of over 50% in size
From the text: National Center for Advancing Translational Sciences [NCATS]
NIH Chemical Genomics Center [NCGC]
U.S. Environmental Protection Agency [EPA]
National Institutes of Environmental Health Sciences [NIEHS]
National Toxicology Program [NTP]
U.S. Food and Drug Administration [FDA]
The farnesoid-X-receptor (FXR), a nuclear hormone receptor, is highly expressed in liver, intestine, kidney and adrenal cortex. Natural ligands of FXR are the bile acids (Cholic acid, Chenodeoxy cholic acid etc). FXR is an important regulator of diverse metabolic pathways, including the bile acid homeostasis, lipid and glucose metabolisms. FXR regulates the expression of target genes by binding either as a monomer or as a heterodimer with the retinoid X receptor (RXR). Numerous studies have reported that FXR exerts protective function during cholestasis, diabetes, liver regeneration, and cancer. To identify compounds that inhibit FXR signaling, GeneBLAzer FXR-UAS-bla HEK 293T cell line (Invitrogen, Carlsbad, CA) containing a beta-lactamase reporter gene under the control of a UAS response element was used to screen the Tox21 10K compound library. The cytotoxicity of the Tox21 compound library against the FXR-bla cell line was tested in parallel by measuring the cell viability using CellTiter-Glo assay in the same wells.
Tox21 Assay Protocol Summary:
FXR-bla cells were dispensed at 5000 cells/5uL/well in 1536-well black wall/clear bottom plates using a Multidrop Combi (Thermo Fisher Scientific, Waltham, MA) dispenser. After the assay plates were incubated at 37 C and 5% CO2 for 5 h, 23 nL of compounds dissolved in DMSO, positive controls or DMSO only was transferred to the assay plate by a Pintool station (Kalypsys, San Diego, CA), followed by addition of 1 uL Chenodeoxycholic acid (50 uM, final concentration in the wells). The assay plates were incubated at 37C for 16 h. After 1 uL of LiveBLAzerTM B/G FRET substrate was added using a Bioraptr Flying Reagent Dispenser (FRD) workstation (Beckman Coulter, Indianapolis, IN), the plates were incubated at room temperature for 2 h, and fluorescence intensity was measured by an Envision plate reader (PerkinElmer, Shelton, CT). For cell viability readout that measures cytotoxicity, 4uL/well of CellTiter-Glo reagent was added into the assay plates using a Bioraptr FRD. After 30 min incubation at room temperature, the luminescence intensity in the plates was measured using a ViewLux plate reader (PerkinElmer).
Potency is the fitted concentration of half-maximal effect.

| Structure (SMILES) | Potency | activity change, negative = cytotoxicity |
| --- | --- | --- |
| c1ccc(CNCCNCc2ccccc2)cc1 | inactive | – |
| C=CCOC(=O)CCC1CCCCC1 | inactive | – |
| CCOCC(O)COc1ccc(NC(=O)CC[S+](C)C)cc1 (stereo not given) | inactive | – |
| COS(=O)(=O)C(F)(F)F | inactive | – |
| CCCCC1=NC2(CCCC2)C(=O)N1Cc1ccc(-c2ccccc2-c2nn[nH]n2)cc1 | inactive | – |
| CCCCCCCCCCCC(=O)OC[C@@H](O)[C@H]1OC[C@H](OCCO)[C@H]1OCCO | inactive | – |
| CCCCCCCCCc1ccc(OCCOCCO)cc1 | inactive | – |
| O=C(O)C1(C(=O)O)CCC1.[NH2-].[NH2-].[Pt+2] | inactive | – |
| COCCCN1CCC(NC(=O)c2cc(Cl)c(N)c3c2OCC3)CC1 | inactive | – |
| O=S(=O)(Oc1ccc(Cl)cc1)c1ccccc1 | inactive | – |
| O=C(O)CNCC(=O)O | – | -4.51% [at 5.95 µM] (inactive) |
| COc1ccc(S(=O)(=O)N2C(=O)[C@@](c3ccccc3OC)(N3C[C@H](O)C[C@H]3C(=O)N(C)C)c3cc(Cl)ccc32)c(OC)c1 | inactive | – |
| COc1cccc(N(C)C(=S)Oc2ccc3c(c2)CCCC3)n1 | inactive | – |
| CN(C)c1ccc(C(c2ccccc2)c2ccc(N(C)C)cc2)cc1 | inactive | – |
| Cn1c(=O)cc(Oc2ccc(F)cc2F)c2cnc(NCC(C)(C)O)nc21 | inactive | – |
| O=C1c2ccccc2S(=O)(=O)N1CCCCN1CCN(c2ncccn2)CC1 | inactive | – |
| COc1cc2nc(N(C)CCCNC(=O)C3CCCO3)nc(N)c2cc1OC (stereo not given) | inactive | – |
| CC(=O)[O][Al] | inactive | – |
| COc1ccc(C)cc1[N+](=O)[O-] | inactive | – |
| CCCNCC(O)COc1ccccc1C(=O)CCc1ccccc1 (stereo not given) | inactive | – |

| Structure (SMILES) | Potency | activity change, negative = cytotoxicity |
| --- | --- | --- |
| CCOc1ccc(O)cc1 | inactive | – |
| CC[N+]1(CC)CCC(=C(c2ccccc2)c2ccccc2)C1C (stereo not given) | inactive | – |
| OC[C@H]1O[C@@H](OCCc2ccc(O)cc2)[C@H](O)[C@@H](O)[C@@H]1O | inactive | – |
| CC(CC=O)c1ccccc1 (stereo not given) | inactive | – |
| Cc1cccc(C)c1OCC(=O)N[C@@H](Cc1ccccc1)[C@@H](O)C[C@H](Cc1ccccc1)NC(=O)[C@H](C(C)C)N1CCCNC1=O | 23.7 µM (active) | – |
| CCc1c(C(=O)NN2CCCCC2)nn(-c2ccc(Cl)cc2Cl)c1-c1ccc(Br)cc1 | 24.5 µM (active) | – |
| NCc1ccccc1Sc1ccccc1CO | inactive | – |
| NC(N)=NCCC[C@H](N)C(=O)O | – | -8.21% [at 5.95 µM] (inactive) |
| COc1ccc(C(=O)N2CCN(CC(=O)N3CCOCC3)CC2)cc1 | inactive | – |
| Cc1c(N)cccc1[N+](=O)[O-] | inactive | – |
| CC(C)CC(=O)C1C(=O)c2ccccc2C1=O | inactive | – |
| CCNc1cc(O)ccc1C | inactive | – |
| O=[N+]([O-])c1ccc2[nH]ncc2c1 | inactive | – |
| CC(C)OC(=O)C(C)N(C(=O)c1ccccc1)c1ccc(F)c(Cl)c1 (stereo not given) | inactive | – |
| COc1ccc2cccc(CCNC(C)=O)c2c1 | inactive | – |
| COc1cc2nc(N3CCN(C(=O)C4COc5ccccc5O4)CC3)nc(N)c2cc1OC (stereo not given) | inactive | – |
| O=C(O)c1ccco1 | inactive | – |
| CCOC(=O)Cc1cccc2ccccc12 | inactive | – |
| CCC(C)(C)CC | inactive | – |
| O=C1CCC(=O)O1 | inactive | – |
